# In the supplement of paper PMC10981050:
# Values joined by “and” are separate entries in the source; they are usually repeats but may differ in a detail not shown here. Equal entries are not always repeated. Structures can show the parent of a compound that is named as a salt.
# Key:
# Assay in all cases: cell viability relative to vehicle control; higher = less cytotoxic
# Settings in all cases: 10 µM
# K562 = system: K562
# Outline: (§1)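 Mutant clones made by CRISPR editing and their isogenic wild-type counterparts, from four leukaemia lines, were exposed to a single 10 µM dose of each library compound for 48 h. The supernatant was then removed and CellTiter-Glo luminescence was read. Viability was reported as percent of the on-plate vehicle control.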
# MARIMO = system: MARIMO
# Outline: as §1
# MOLM14 = system: MOLM14
# Outline: as §1
# OCI-AML2 = system: OCI-AML2
# Outline: as §1
Compound,cell viability (K562; SRSF2 genotype: SRSF2 P95H/wt),cell viability (K562; SRSF2 genotype: SRSF2 wt/wt) [%],cell viability (MARIMO; SRSF2 genotype: SRSF2 P95H/wt) [%],cell viability (MARIMO; SRSF2 genotype: SRSF2 wt/wt) [%],cell viability (MOLM14; SRSF2 genotype: SRSF2 P95H/wt) [%],cell viability (MOLM14; SRSF2 genotype: SRSF2 wt/wt) [%],cell viability (OCI-AML2; SRSF2 genotype: P95H/wt) [%],cell viability (OCI-AML2; SRSF2 genotype: wt/wt) [%]
Cc1cc(O)cc(OC2OC(CO)C(O)C(O)C2O)c1 (stereo not given) [Orcinol glucoside],104% and 100%,101,97.5,104,102,106,108,95.4
CO[C@@H]1[C@H](OC(=O)/C=C/C=C/C=C/C=C/C(=O)O)CC[C@]2(CO2)[C@H]1[C@@]1(C)O[C@@H]1CC=C(C)C [Fumagillin],77.1% and 77.5%,72.3,51.5,69.4,50.9,50.5,72.4,63
CN[C@H]1CC[C@@H](c2ccc(Cl)c(Cl)c2)c2ccccc21 [Sertraline HCl],30.3% and 54.2%,52.8,41.7,48,32.7,42.9,26.2,37.5
O=C(O)c1ccc2c(c1)nc(Nc1cccc(Cl)c1)c1ccncc12 [cx-4945 (Silmitasertib)],49.9% and 60.1%,63.7,49.7,47.3,26.9,34,5.84,22.2
COc1cccc(/C=N/N(C(=O)C(F)(F)F)c2ccc(C)cc2C)c1,90.5% and 95.3%,99.8,83.5,102,98.5,105,101,106
O=Cc1ccc(O[C@@H]2O[C@H](CO)[C@@H](O)[C@@H](O)[C@H]2O)cc1 [Helicide],99% and 102%,103,96,99.9,97.8,104,99.8,96.5
CC(C)(C)C[C@@H]1N[C@@H](C(=O)N[C@H]2CC[C@H](O)CC2)[C@H](c2cccc(Cl)c2F)[C@]12C(=O)Nc1cc(Cl)ccc12,76.2% and 81.8%,74.8,84.9,83.6,0.31,0.33,0.34,8.97
"COc1cc(/C=C/C(=O)OC[C@H]2O[C@H](O[C@]3(CO)O[C@H](CO)[C@@H](O)[C@@H]3OC(=O)/C=C/c3cc(OC)c(O)c(OC)c3)[C@H](O)[C@@H](O)[C@@H]2O)cc(OC)c1O [3,6'-Disinapoyl sucrose]",106% and 103%,101,106,109,112,105,102,105
CCC(C)C1OC2(CCC1C)CC1CC(CC=C(C)C(OC3CC(OC)C(OC4CC(OC)C(O)C(C)O4)C(C)O3)C(C)C=CC=C3COC4C(O)C(C)=CC(C(=O)O1)C34O)O2 (stereo not given) [Ivermectin],24.6% and 35%,26.9,25.9,22.9,21.3,18.4,4.65,7.41
Nc1nc(=O)[nH]cc1F [Flucytosine (Ancobon)],102% and 98.9%,102,103,105,95.9,102,105,109
C=CCc1cc(OC)c(O)c(C(=O)NCCO)c1 [Alibendol],100% and 103%,103,98.2,104,98.2,102,100,112
O=C1NC(=O)C(c2cnc3ccccn23)=C1c1cn2c3c(cc(F)cc13)CN(C(=O)N1CCCCC1)CC2,56.1% and 43.4%,71.5,94.4,103,86.8,79.5,118,119
N#Cc1c(N)nc(NC2CC2)nc1N [Dicyclanil],96.3% and 102%,105,94.5,105,104,102,107,99.9
Cc1ccc(S(=O)(=O)Nc2cc(-c3ccc(C#N)s3)ccc2C)cc1,12.9% and 36.3%,33.5,7.34,8.88,1.58,1.53,2.78,5.12
NCC(=O)Nc1ccc(-n2nc(C(F)(F)F)cc2-c2ccc3c(ccc4ccccc43)c2)cc1,0.38% and 0.39%,0.29,0.31,0.5,0.18,0.22,0.19,0.23
Clc1ccc2nsnc2c1NC1=NCCN1 [Tizanidine HCl],104% and 101%,104,94.3,107,103,99.6,101,106
Cc1cc2c3c([n+](C)c4ccc(F)cc4c3c1)-c1cc(F)ccc1N2C [RHPS 4 methosulfate],48.6% and 58.2%,61.4,52.5,50.6,5.12,27.5,0.13,8.9
CC(C)(O)C1CCC(C)(C2C(O)CC3(C)C4CC(OC5OC(CO)C(O)C(O)C5O)C5C(C)(C)C(OC6OCC(O)C(O)C6O)CCC56CC46CCC23C)O1 (stereo not given) [Astragaloside A],104% and 103%,99.1,109,111,106,107,97.2,103
CCCCCCCCCCCCCCCCn1cc[n+](Cc2ccccc2)c1C,0.26% and 0.36%,0.22,0.21,0.19,0.01,0,0.05,0.07
O=C(NS(=O)(=O)c1ccc(Br)s1)c1ccc(Cl)cc1Cl,92.9% and 102%,103,97,98.4,61.8,83.3,73.9,87.6

Compound,cell viability (K562; SRSF2 genotype: SRSF2 P95H/wt),cell viability (K562; SRSF2 genotype: SRSF2 wt/wt) [%],cell viability (MARIMO; SRSF2 genotype: SRSF2 P95H/wt) [%],cell viability (MARIMO; SRSF2 genotype: SRSF2 wt/wt) [%],cell viability (MOLM14; SRSF2 genotype: SRSF2 P95H/wt) [%],cell viability (MOLM14; SRSF2 genotype: SRSF2 wt/wt) [%],cell viability (OCI-AML2; SRSF2 genotype: P95H/wt) [%],cell viability (OCI-AML2; SRSF2 genotype: wt/wt) [%]
C[C@H]1COC2(CCN(c3nc(=O)c4cc(C(F)(F)F)cc([N+](=O)[O-])c4s3)CC2)O1 (racemic) [BTZ043 racemate],88.3% and 84.3%,84.1,82.4,86.7,87,85.3,91.7,86.9
O=C(O)CCCN1CCC(O[C@@H](c2ccc(Cl)cc2)c2ccccn2)CC1 [Bepotastine Besilate],89.5% and 84.3%,84.8,86.5,97.8,90.9,93.3,82.6,86.2
O=C(Nc1cccc(C(F)(F)F)c1)Nc1cc(S(=O)(=O)NC2CC2)ccc1-c1ccsc1,82.6% and 92.4%,80.2,94.2,104,92,94.4,86.6,95
O=C1NC(=NCc2cccs2)S/C1=C\c1ccc2ncccc2c1,92% and 98.2%,98.2,50.9,77.9,37,41.1,53.8,57.1
O=C(NCCS(=O)(=O)c1ccc(C(F)(F)F)cn1)c1ccc(Cl)cc1,103% and 96.6%,102,91.2,102,102,99.2,91.7,102
"Oc1cc(O)c2c(c1)OC(c1ccc(O)c(O)c1)C(O)C2 (single isomer, unassigned; (+)) [(+)-Catechin hydrate]",103% and 94.1%,103,106,103,104,104,104,108
CCc1c2c(nc3ccc(OC(=O)N4CCC(N5CCCCC5)CC4)cc13)-c1cc3c(c(=O)n1C2)COC(=O)[C@]3(O)CC [Irinotecan HCl Trihydrate (Campto)],59.7% and 76.8%,63.1,6.18,6.47,15.1,4.24,3.79,2.87
O=S(=O)(O)CCSSCCS(=O)(=O)O [Dimesna],107% and 101%,95,99.3,103,96.3,99.6,106,105
CC(C)=CC(O)C/C(C)=C/COc1c2ccoc2cc2oc(=O)ccc12 (stereo not given) [Notopterol],72.4% and 82.5%,76.1,64.7,57.1,71.2,56.4,51.5,43
CC(C)(N)C(=O)N[C@H](COCc1ccccc1)C(=O)N1CCC2(CC1)CN(S(C)(=O)=O)c1ccccc12 [Ibutamoren mesylate],91.5% and 97.4%,90,81.1,92,80.1,89.5,82.3,78.9
COc1ccc2cc([C@H](C)C(=O)O)ccc2c1 [Naproxen Sodium],99.4% and 104%,96.2,101,97.2,98.6,102,105,98.7
Cc1c(F)cc(C(=O)NC2CC2)cc1-c1ccc(C(=O)NCC(C)(C)C)cn1 [Losmapimod],92% and 93.7%,97.8,95.7,103,94.1,100,86.7,95.5
OC[C@H]1OC(O)[C@H](O)[C@@H](O)[C@H]1O (stereo partly drawn) [D-Galactose],101% and 103%,98.2,103,105,103,103,105,108
CC1=C(C(=O)Nc2cc3cn[nH]c3cc2F)C(c2ccc(C(F)(F)F)cc2)CC(=O)N1 (stereo not given),99.9% and 96.7%,95.3,89.1,98.6,36.8,91.7,23.6,42.9
Cc1cnc(-c2cc(N3CCN(C(=O)CCS(C)(=O)=O)CC3)ncc2Cl)c(C)c1,98.7% and 98.8%,96.3,101,110,100,104,96.2,105
CCn1c2ccccc2c2cc(CNCc3ccccc3OC)ccc21 [HLCL-61 hydrochloride],81.8% and 88%,84.8,73.9,84.8,75,88.9,65.8,76.6
CC(C)N(CCCNC(=O)Nc1ccc(C(C)(C)C)cc1)C[C@H]1O[C@@H](n2ccc3c(N)ncnc32)[C@H](O)[C@@H]1O,94.6% and 92.6%,86.1,89.3,96.9,95.5,92,84.3,89.6
CN1CCN(c2c(F)cc3c(=O)c(C(=O)O)cn4c3c2OCN4C)CC1 [Marbofloxacin],100% and 108%,105,102,109,103,100,104,110
COc1ccc(-c2ccc3cc(C(=O)O)ccc3c2)cc1C12CC3CC(CC(C3)C1)C2 [Adapalene],93.7% and 97.8%,88.2,45.3,26.6,56.9,23.9,31.2,38.6
Cc1cccc(C)c1NC(=O)C1CCCCN1C (stereo not given) [Mepivacaine HCl],105% and 102%,111,106,95.3,96.5,102,108,99
